The values below come from PubChem BioAssay AID2476 (The Scripps Research Institute Molecular Screening Center, 2010).

Broadly, the IC50 is the concentration at which inhibition is half-maximal.

Calls of active or inactive are those of the source. How the calls were made is not given here.

This experiment is described as follows: DNA binding via dye displacement – biochemical, fluorescence, dose response, counter-screen for HCV NS3 helicase inhibitor project, late-stage follow-up (AID 2476). The conditions noted are these: DNA fluorescent intercalator displacement.
As for `COc1ccc(C=NNC(=O)c2cc(O)c(O)c(O)c2)cc1COc1ccc(C(=O)OCC(C)C)cc1`, the IC50 was > 79.4 µM (inactive).
For `COc1cc(C2C(C(=O)c3ccc(C)o3)=C(O)C(=O)N2c2cc(C)on2)ccc1OCc1ccccc1` (configuration not stated), the IC50 is > 79.4 µM (inactive).
On to `Cc1cc(N2C(=O)C(O)=C(C(=O)c3ccc(C)o3)C2c2ccc(OCc3ccccc3)cc2)no1` (configuration not stated), for which the IC50 is > 79.4 µM (inactive).
The result for `COc1cccc(-n2c(SCc3cc(=O)oc4cc(O)c(O)cc34)nc3ccccc3c2=O)c1` reads > 79.4 µM (inactive); that for `CCCCCOc1ccc(C2C(C(=O)c3ccc(C)o3)=C(O)C(=O)N2c2cc(C)on2)cc1` (configuration not stated), > 79.4 µM (inactive).
Turning to `Cc1ccc(C(=O)C2=C(O)C(=O)N(Cc3ccco3)C2c2cccc(Cl)c2)o1` (configuration not stated), the IC50 was > 79.4 µM (inactive).
Under `CCOc1cccc(C2C(C(=O)c3ccc(C)o3)=C(O)C(=O)N2Cc2ccccc2)c1` (configuration not stated) stands > 79.4 µM (inactive).
